Compounds with a hit are over-represented: about 0.51% of the library has one in this group of screens.
phage Ecoli inh: growth loss of phage-infected E. coli, primary screen, RecBCD inhibitor project, absorbance, with phage, HTS | inhibition, % at 11.9 µM | hit rate 0.26% among 360,000; in the data active = inhibition above about 11%
Tat export inh: E. coli Tat export inhibitors, primary screen, MC4100, TorA-mCherry reporter, fluorescence, single point. AID 488895, 2010. inhibition, % at 10 µM. hit rate 0.036% among 340,000;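 active = mean replicate inhibition at least 50% and at least half of replicates individually reaching 50%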;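 also: exported cargo escapes ClpAP degradation while cytoplasmic cargo is degraded and loses fluorescence; 0% = median of neutral control wells and 100% = median of NaSCN control wells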
E coli growth-1: E. coli growth inhibition, primary screen, OD600; Escherichia coli growth, 23 h; active compounds read low; OD600 absorbance (test concentration not listed); hit rate 0.21% among 330,000;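 active = OD600 absorbance below the run mean of sample wells minus 3.6 SD, in any replicate, cut at about 0.56 in these data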
E coli growth-2: E. coli V3065 growth inhibition, primary screen, counter-screen for AddAB inhibitor project, absorbance, OD600; 18 h; hit rate 0.27% among 330,000; inhibition, % at 11.9 µM;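 active = inhibition above the campaign's mean inhibition across all tested compounds plus 3 SD, cut at about 9.9% in these data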;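 also: uninfected addAB+ strain grown without phage in ampicillin broth; 0% = DMSO wells and 100% = ciprofloxacin 0.95 µg/ml wells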
AddAB inh: growth inhibition of E. coli expressing H. pylori AddAB, primary screen, AddAB inhibitor project, absorbance. inhibition, % at 11.9 µM. hit rate 0.29% among 330,000. AID 435030, 2010; in the data active = inhibition above about 12%;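 also: 0% = vehicle wells of infected cells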
RecBCD conf: growth loss of phage-infected RecBCD+ E. coli, confirmation, RecBCD inhibitor project, absorbance, E. coli V66, T4 gene 2 phage | shares compounds with phage Ecoli inh | E. coli V66 + T4 2- phage, growth OD | inhibition, % at 11.9 µM | hit rate 45% among 890 | AID 651982, 2013;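 active = mean inhibition over triplicates exceeding the hit threshold derived in the original primary screen, cut at about 11% in these data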
Ecoli viability: E. coli viability inhibition, counter-screen for RecBCD inhibitor project, absorbance, high throughput; shares compounds with phage Ecoli inh; absorbance (OD) growth; inhibition, % at 11.9 µM; hit rate 29% among 890; AID 651983, 2013; in the data active = inhibition above about 20%;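 also: E. coli strain V66 grown with compound alone and no phage infection; 0% = bacteria with DMSO vehicle only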
AddAB counter: growth loss of phage-infected AddAB-carrying E. coli, confirmation, counter-screen for RecBCD inhibitor project, absorbance, E. coli V3065, T4 phage; shares compounds with phage Ecoli inh; E. coli expressing H. pylori AddAB + T4 phage, OD growth; gene 2 mutant T4, recBCD-deleted host; inhibition, % at 11.9 µM; hit rate 45% among 890; AID 651984, 2013;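 active = mean inhibition above the solvent-only control wells' mean plus 3 SD, cut at about 22% in these data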;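 also: higher means less bacterial growth from phage killing when AddAB is blocked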
* marks the source's active call; other numbers are inactive results; · = no result given.

SMILES	phage Ecoli inh	Tat export inh	E coli growth-1	E coli growth-2	AddAB inh	RecBCD conf	Ecoli viability	AddAB counter
CCN1C[C@]2(C)CCC(O)[C@@]34C5CC6C(OC)C[C@](O)(C(CC23)C14)C5C6O (stereo partly specified)	·	·	0.72	·	·	·	·	·
O=c1[nH]c(=O)n(-c2ccc(Cl)cc2)c(O)c1C=Nc1ccc(S(=O)(=O)Nc2nccs2)cc1	12*	5	·	3	9	6	4	25*
COC(=O)c1c2[n+](cc3cc(OC)c(OC)cc13)CCc1cc(OC)c(OC)cc1-2	16*	-2	0.67	0	0	-5	-5	-2
COC(=O)C1=C(c2ccc(-c3ccccc3)c(F)c2)CC2CCC1N2C(=O)NCCOc1ccc(OC)cc1 (stereo unspecified)	·	·	0.72	·	·	·	·	·
COC(=O)C1=C(c2ccc(-c3ccccc3)c(F)c2)CC2CCC1N2C(=O)N1CCc2cc(OC)c(OC)cc2C1 (stereo unspecified)	·	·	0.73	·	·	·	·	·
COC(=O)C1=C(c2ccc(C(C)=O)cc2)CC2CCC1N2C(=O)N1CCCC1 (stereo unspecified)	·	·	0.71	·	·	·	·	·
CCN(CC)S(=O)(=O)c1ccc(N=Cc2c(O)n(-c3ccccc3)c(=O)[nH]c2=O)cc1	2	-9	0.72	1	0	·	·	·
COC(=O)C1=C(c2ccc(OC(F)(F)F)cc2)CC2CCC1N2C(=O)NCC1CC1 (stereo unspecified)	·	·	0.68	·	·	·	·	·
O=[N+]([O-])c1ccc(N(CCO)CCO)c2c1no[n+]2[O-]	93*	·	·	·	·	84*	91*	100*
Oc1c(Cl)cccc1Cc1cc(Cl)cc(Cl)c1O	15*	5	0.38*	·	·	5	8	6
CCN1/C(=C/C=C/C2=[N+](CC)c3ccccc3C2(C)C)C(C)(C)c2ccccc21	25*	·	·	·	·	18*	21*	43*
CC(N)C(=O)NC1C2C(=C(O)CC(O)C2O)C(=O)OC1(C)C(Cl)Cl (stereo unspecified)	99*	82*	·	·	·	104*	106*	97*
COC(=O)C1=C(c2cc3ccccc3o2)CC2CCC1N2C(=O)NC(C)C (stereo unspecified)	·	·	0.68	·	·	·	·	·
CN(C)C1C(=O)C(C(N)=O)=C(O)C2(O)C(=O)C3=C(O)c4c(O)cccc4C(C)(O)C3C(O)C12 (stereo unspecified)	99*	138*	0.064*	-3	-2	102*	104*	102*
CCOC(=O)[C@]12Cc3cc(Cl)ccc3[C@H]1N(C1CCCCC1)C(=O)c1cc(OC)ccc12	11*	·	·	·	·	5	4	-4
COC(=O)C1=C(c2ccc(-c3ccccc3)c(F)c2)CC2CCC1N2C(=O)NCCCOC(C)C (stereo unspecified)	·	·	0.69	·	·	·	·	·
COc1ccc(CC2=NCCc3cc(OC)c(OC)cc32)cc1OC	4	·	·	·	·	·	·	·
